From PubChem BioAssay (NCATS)
Results filed as inconclusive are left out. Calls of active or inactive are those of the source. Calls come from the whole dose curve; as a rule, active = well fitted curve in the direction sought with a large enough effect; inconclusive = small, poorly fitted or top-dose-only effect, or another doubt; inactive = no such curve, though single readings can be large; an effect the other way counts as inactive or inconclusive. Where a SMILES comes first, the peptide text is derived from it. The star is where a group is joined. AMC = Cc1cc(=O)oc2cc(N*)ccc12; Cbz = O=C(OCc1ccccc1)*

Tests used:
HACAT = assay: qHTS assay to identify novel small-molecules to repurpose for Merkel cell carcinoma treatment (AID 1296009); conditions: MCC and control cell lines, CellTiter-Glo viability, 72 h; at 44.8 µM (top of the series) unless noted; note: nearly all actives have a fitted effect of over 60% in size
Summary of the method: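 Cell viability measured by CellTiter-Glo following 72 hr compound treatment at 37 degree celsius, with NPC and MIPE libraries tested in 8- and 11-point concentration series.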

C33A = assay: Primary qHTS to identify gynecologic anti-cancer compounds using libraries of approved drugs and bioactive compounds (AID 1345084); conditions: Gynecologic cancer cell panel viability, ATPlite luminescence, 48 h; series mostly up to 57.5 µM; note: % is set by controls: 0 for no effect and ±100 for the full control effect; nearly all actives have a fitted effect of over 55% in size
Summary of the method: (§1)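 Cytotoxicity screen measuring ATP content by luciferase luminescence. Each compound is applied at five concentrations for 48 h at 37 C with 5% CO2.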

CAOV3 = assay: as above; conditions: Gynecologic cancer cell panel viability, ATPlite luminescence, 48 h; series mostly up to 57.5 µM
Summary of the method: as §1

CASKI = assay: as above; conditions: Gynecologic cancer cell panel viability, ATPlite luminescence, 48 h; series mostly up to 57.5 µM
Summary of the method: as §1

Es-2 = assay: as above; conditions: Gynecologic cancer cell panel viability, ATPlite luminescence, 48 h; series mostly up to 57.5 µM
Summary of the method: as §1

HeLa = assay: as above; conditions: Gynecologic cancer cell panel viability, ATPlite luminescence, 48 h; series mostly up to 57.5 µM
Summary of the method: as §1

Hek293T = assay: as above; conditions: Gynecologic cancer cell panel viability, ATPlite luminescence, 48 h, control line for the selectivity index; series mostly up to 57.5 µM
Summary of the method: as §1

JEG-3 = assay: as above; conditions: Gynecologic cancer cell panel viability, ATPlite luminescence, 48 h; series mostly up to 57.5 µM
Summary of the method: as §1

C[C@@H]1CC[C@]2(C(=O)O[C@@H]3O[C@H](CO[C@@H]4O[C@H](CO)[C@@H](O[C@@H]5O[C@@H](C)[C@H](O)[C@@H](O)[C@H]5O)[C@H](O)[C@H]4O)[C@@H](O)[C@H](O)[C@H]3O)CC[C@]3(C)C(=CCC4[C@@]5(C)C[C@@H](O)[C@H](O)[C@@](C)(CO)C5CC[C@]43C)C2[C@H]1C (stereo partly drawn)
inactive: outcome (HACAT) inactive [at 9.27 µM] | activity change, negative = cytotoxicity (C33A) -0.2% [at 11.6 µM] | activity change, negative = cytotoxicity (CAOV3) -4.15% [at 11.6 µM] | activity change, negative = cytotoxicity (CASKI) 20.3% [at 11.6 µM] | activity change, negative = cytotoxicity (Es-2) -3.91% [at 11.6 µM] | activity change, negative = cytotoxicity (HeLa) 11% [at 11.6 µM] | activity change, negative = cytotoxicity (Hek293T) -0.706% [at 11.6 µM] | activity change, negative = cytotoxicity (JEG-3) 0.915% [at 11.6 µM]

Cc1cc(=O)oc2cc(NC(=O)[C@H](CCC(=O)O)NC(=O)[C@H](CC(C)C)NC(=O)[C@H](CC(C)C)NC(=O)OCc3ccccc3)ccc12 (Cbz-Leu-Leu-Glu-{AMC})
inactive: outcome (HACAT) | Potency (C33A) | Potency (CAOV3) | outcome (CASKI) | Potency (Es-2) | Potency (HeLa) | Potency (Hek293T) | Potency (JEG-3)

CC(=O)O[C@H]1[C@H](OC(=O)C(C)C)[C@]2(C)OC3(CC[C@]2(C)[C@H]2CCC[C@]4(CO4)[C@]12C)COC(=O)C3 (stereo partly drawn)
inactive: outcome (HACAT) inactive [at 17.4 µM] | Potency (C33A) | Potency (CAOV3) | outcome (CASKI) | Potency (Es-2) | Potency (HeLa) | Potency (Hek293T) | Potency (JEG-3)

CC1(C)OC(=O)C=C[C@@]2(C)C1CC(=O)[C@]1(C)C2CC[C@@]2(C)[C@H](c3ccoc3)OC(=O)[C@H]3O[C@]321 (stereo partly drawn)
inactive: outcome (HACAT) inactive [at 17.4 µM] | Potency (C33A) | Potency (CAOV3) | outcome (CASKI) | Potency (Es-2) | Potency (HeLa) | Potency (Hek293T) | Potency (JEG-3)

OCC(O)C(c1c[nH]c2ccccc12)c1c[nH]c2ccccc12 (stereo not drawn)
inactive: outcome (HACAT) | Potency (C33A) | Potency (CAOV3) | outcome (CASKI) | Potency (Es-2) | Potency (HeLa) | Potency (Hek293T) | Potency (JEG-3)

C/C=C(\C)C(=O)OC[C@H]1O[C@@H](O[C@H]2[C@@H](O[C@H]3O[C@H](CO)[C@@H](O)[C@H](O)[C@H]3O[C@@H]3O[C@H](CO)[C@@H](O)[C@H](O)[C@H]3O)O[C@H](COC(=O)/C(C)=C/C)[C@@H](O)[C@@H]2O)[C@H](O)[C@@H](O)[C@@H]1O
inactive: outcome (HACAT) inactive [at 9.27 µM] | activity change, negative = cytotoxicity (C33A) 7.95% [at 11.6 µM] | activity change, negative = cytotoxicity (CAOV3) 13.6% [at 11.6 µM] | activity change, negative = cytotoxicity (CASKI) -6.51% [at 11.6 µM] | activity change, negative = cytotoxicity (Es-2) -0.184% [at 11.6 µM] | activity change, negative = cytotoxicity (HeLa) -3.59% [at 11.6 µM] | activity change, negative = cytotoxicity (Hek293T) 2.97% [at 11.6 µM] | activity change, negative = cytotoxicity (JEG-3) -0.345% [at 11.6 µM]

CC(C)(O)/C=C/C(=O)[C@](C)(O)[C@H]1[C@H](O)C[C@@]2(C)[C@@H]3CC=C4[C@@H](C=C(O[C@@H]5O[C@H](CO)[C@@H](O)[C@H](O)[C@H]5O)C(=O)C4(C)C)[C@]3(C)C(=O)C[C@]12C
inactive: outcome (HACAT) inactive [at 17.4 µM] | Potency (C33A) | Potency (CAOV3) | outcome (CASKI) | Potency (Es-2) | Potency (HeLa) | Potency (Hek293T) | Potency (JEG-3)

O=C(NC/C=C/CN1CCN(c2cccc(Cl)c2Cl)CC1)c1ccc(-c2ccccn2)cc1
inactive: outcome (HACAT) | Potency (C33A) | Potency (CAOV3) | outcome (CASKI) | Potency (Es-2) | Potency (HeLa) | Potency (Hek293T) | Potency (JEG-3)

O=C(C1OC1/C=C/c1ccc2c(c1)OCO2)N1CCCCC1 (stereo not drawn)
inactive: outcome (HACAT) | Potency (C33A) | Potency (CAOV3) | outcome (CASKI) | Potency (Es-2) | Potency (HeLa) | Potency (Hek293T) | Potency (JEG-3)

CC1=CC2=C(C)C(=O)C(C)(O)C(O)C2CO1 (stereo not drawn)
inactive: outcome (HACAT) | Potency (C33A) | Potency (CAOV3) | outcome (CASKI) | Potency (Es-2) | Potency (HeLa) | Potency (Hek293T) | Potency (JEG-3)

C[C@@H]1CCC2C(C)(C)[C@H](O)[C@H](O)C[C@]2(C)[C@@]12Cc1c(O)cc3c(c1O2)CN(CCCC(=O)O)C3=O (stereo partly drawn)
inactive: outcome (HACAT) inactive [at 17.4 µM] | Potency (C33A) | Potency (CAOV3) | outcome (CASKI) | Potency (Es-2) | Potency (HeLa) | Potency (Hek293T) | Potency (JEG-3)

O=C(CC1CC(c2ccc(F)cc2F)=NO1)N1CCOCC1 (stereo not drawn)
inactive: outcome (HACAT) | Potency (C33A) | Potency (CAOV3) | outcome (CASKI) | Potency (Es-2) | Potency (HeLa) | Potency (Hek293T) | Potency (JEG-3)

CC1=C[C@H]2[C@@H](CC1=O)[C@H](C)C[C@H](O)[C@H]2C(C)C
inactive: outcome (HACAT) | Potency (C33A) | Potency (CAOV3) | outcome (CASKI) | Potency (Es-2) | Potency (HeLa) | Potency (Hek293T) | Potency (JEG-3)

COc1cc(O[C@@H]2O[C@H](CO[C@H]3OC[C@](O)(CO)[C@H]3O)[C@@H](O)[C@H](O)[C@H]2O)cc(OC)c1O
inactive: outcome (HACAT) inactive [at 17.4 µM] | Potency (C33A) | Potency (CAOV3) | outcome (CASKI) | Potency (Es-2) | Potency (HeLa) | Potency (Hek293T) | Potency (JEG-3)

COC(=O)C1=COC(OC2OC(CO)C(O)C(O)C2O)C2C(C)C(OC(C)=O)C(OC(=O)c3ccccc3)C12 (stereo not drawn)
inactive: outcome (HACAT) inactive [at 17.4 µM] | Potency (C33A) | Potency (CAOV3) | outcome (CASKI) | Potency (Es-2) | Potency (HeLa) | Potency (Hek293T) | Potency (JEG-3)

C[C@@H]1CC2OC(=O)C3=C2C(CCC3O)[C@@]12C[C@@H](c1ccoc1)OC2=O (stereo partly drawn)
inactive: outcome (HACAT) | Potency (C33A) | Potency (CAOV3) | outcome (CASKI) | Potency (Es-2) | Potency (HeLa) | Potency (Hek293T) | Potency (JEG-3)
